# According to PubChem BioAssay (NCATS):
# Records with an inconclusive call do not appear. Values without a mark were called inactive. Calls of active or inactive are those of the source. The call rests on the fitted dose curve; in most records, active means well fitted cell-killing curve with a large enough effect; inconclusive means small, poorly fitted or top-dose-only effect, or effect the other way; inactive means no such curve, though single readings can be large or run the other way.
# Columns and labels:
# [1] = Quantitative High-Throughput drug screen in 47 multiple myeloma cell lines against the NCATS MIPE library collection: OCIMY7_PLB cell viability assay (AID 1918987); conditions: OCI-MY7 myeloma viability, CellTiter-Glo ATP, 48 h; viability (% of DMSO): at 45.8 µM (top of the series); further: nearly all actives have a fitted effect of over 65% in size
# In short: (§1)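 500 cells/well per myeloma line exposed to pinned MIPE 4.0 compounds for 48 h at 37 °C, 5% CO2. Viability read as ATP by CellTiter-Glo luminescence, normalised to DMSO-only (100%) and media-only (0%) wells.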
# [2] = Quantitative High-Throughput drug screen in 47 multiple myeloma cell lines against the NCATS MIPE library collection: OCIMY5_PLB cell viability assay (AID 1918988); further: nearly all actives have a fitted effect of over 65% in size
# In short: as §1
# [3] = Quantitative High-Throughput drug screen in 47 multiple myeloma cell lines against the NCATS MIPE library collection: OPM1_PLB cell viability assay (AID 1918989); further: nearly all actives have a fitted effect of over 40% in size
# In short: as §1
# [4] = Quantitative High-Throughput drug screen in 47 multiple myeloma cell lines against the NCATS MIPE library collection: U266_ATCC cell viability assay (AID 1919864); further: nearly all actives have a fitted effect of over 35% in size
# In short: as §1
# [5] = Quantitative High-Throughput drug screen in 47 multiple myeloma cell lines against the NCATS MIPE library collection: XG6_PLB cell viability assay (AID 1919865); further: nearly all actives have a fitted effect of over 40% in size
# In short: as §1
# [6] = Quantitative High-Throughput drug screen in 47 multiple myeloma cell lines against the NCATS MIPE library collection: XG1_PLB cell viability assay (AID 1919866); further: nearly all actives have a fitted effect of over 35% in size
# In short: as §1
# [7] = Quantitative High-Throughput drug screen in 47 multiple myeloma cell lines against the NCATS MIPE library collection: VP6_DJ cell viability assay (AID 1919867); further: nearly all actives have a fitted effect of over 40% in size
# In short: as §1
# [8] = Quantitative High-Throughput drug screen in 47 multiple myeloma cell lines against the NCATS MIPE library collection: PE2_PLB cell viability assay (AID 1919869); further: nearly all actives have a fitted effect of over 35% in size
# In short: as §1
# [9] = Quantitative High-Throughput drug screen in 47 multiple myeloma cell lines against the NCATS MIPE library collection: UTMC2_PLB cell viability assay (AID 1919868); conditions: CellTiter-Glo ATP luminescence, 48 h; viability (% of DMSO control): at 45.8 µM (top of the series); further: nearly all actives have a fitted effect of over 55% in size
# In short: as §1
# Potency means the concentration at half of the fitted maximal effect.
Compound,Potency [1],Potency [2],Potency [3],Potency [4],Potency [5],Potency [6],Potency [7],Potency [8],Potency [9]
O=C(C=Cc1ccc(O)cc1)c1ccc(O)cc1O,4.69 µM (active),14.8 µM (active),20.9 µM (active),23.5 µM (active),18.7 µM (active),16.6 µM (active),18.7 µM (active),20.9 µM (active),–
NS(=O)(=O)c1ccc(Nc2nc(OCC3CCCCC3)c3[nH]cnc3n2)cc1,13.2 µM (active),23.5 µM (active),20.9 µM (active),20.9 µM (active),2.96 µM (active),2.64 µM (active),16.6 µM (active),16.6 µM (active),–
CC(=O)N1CCN(c2ccc(OCc3nn(C)c(C)c3-c3cccc4c(CCCOc5cc(C)c(Cl)c(C)c5)c(C(=O)O)n(Cc5cccnc5)c34)cc2)CC1,0.833 µM (active),20.9 µM (active),7.43 µM (active),20.9 µM (active),5.9 µM (active),–,10.5 µM (active),–,7.43 µM (active)
CN1CCC(COc2cnc(-c3cccc(Cn4nc(-c5cccc(C#N)c5)ccc4=O)c3)nc2)CC1,0.059 µM (active),0.0469 µM (active),16.6 µM (active),20.9 µM (active),0.0332 µM (active),0.332 µM (active),0.59 µM (active),1.05 µM (active),–
NC(N)=Nc1nc(CSCCC(N)=NS(N)(=O)=O)cs1,10.5 µM (active),29.6 µM (active),16.6 µM (active),20.9 µM (active),6.62 µM (active),14.8 µM (active),5.26 µM (active),20.9 µM (active),–
COc1ccc2cc1Oc1ccc(cc1)C[C@H]1c3cc(c(OC)cc3CCN1C)Oc1c(OC)c(OC)cc3c1[C@H](C2)N(C)CC3,16.6 µM (active),16.6 µM (active),18.7 µM (active),18.7 µM (active),14.8 µM (active),10.5 µM (active),11.8 µM (active),–,–
Cc1nc(NC(=O)N2CCC[C@@H]2C(N)=O)sc1-c1csc(C(C)(C)C)n1,3.32 µM (active),14.8 µM (active),14.8 µM (active),9.35 µM (active),4.69 µM (active),3.32 µM (active),0.264 µM (active),5.9 µM (active),–
N#CC(c1ccnc(NCCc2cccnc2)n1)c1nc2ccccc2s1 (stereo not drawn),2.96 µM (active),13.2 µM (active),14.8 µM (active),–,5.9 µM (active),–,10.5 µM (active),5.26 µM (active),16.6 µM (active)
CC(C)C[C@H](NC(=O)c1cc2ccccc2s1)C(=O)N1CCN(C(=O)[C@H](CO)NS(=O)(=O)c2ccc(Cl)cc2Cl)CC1,23.5 µM (active),20.9 µM (active),20.9 µM (active),23.5 µM (active),–,–,18.7 µM (active),23.5 µM (active),–
CCN(CCO)CCCOc1ccc2c(Nc3cc(CC(=O)Nc4cccc(F)c4)[nH]n3)ncnc2c1,1.05 µM (active),0.264 µM (active),inactive,inactive,16.6 µM (active),0.0418 µM (active),inactive,inactive,0.0743 µM (active)
CO[C@H]1C=CO[C@@]2(C)Oc3c(C)c(O)c4c(O)c(c(C=NN5CCN(C)CC5)c(O)c4c3C2=O)NC(=O)C(C)=CC=C[C@H](C)[C@H](O)[C@@H](C)[C@@H](O)[C@@H](C)[C@H](OC(C)=O)[C@H]1C,inactive,0.598 µM (active),inactive,–,inactive,inactive,–,inactive,–
CN1CCN(c2ncc(-c3cc(Cl)cc(Cl)c3Cl)c(N)n2)CC1,33.2 µM (active),inactive,inactive,26.4 µM (active),7.43 µM (active),7.43 µM (active),–,10.5 µM (active),inactive
CCC(=C(c1ccc(O)cc1)c1ccc(OCCNC)cc1)c1ccccc1,16.6 µM (active),18.7 µM (active),18.7 µM (active),29.6 µM (active),6.62 µM (active),11.8 µM (active),13.2 µM (active),–,9.35 µM (active)
CN1CCN(c2cccc(Nc3nc4c(-c5ccc(S(C)(=O)=O)cc5)cccn4n3)c2)CC1,0.743 µM (active),4.69 µM (active),2.35 µM (active),3.32 µM (active),0.833 µM (active),0.372 µM (active),0.743 µM (active),1.05 µM (active),–
C[C@H]1COC2=C1C(=O)C(=O)c1c2ccc2c1CCCC2(C)C,13.2 µM (active),20.9 µM (active),20.9 µM (active),–,–,–,16.6 µM (active),26.4 µM (active),9.35 µM (active)
CN(C)c1ccc(-c2nc3ncc(Cl)c(N4CCN(CC(=O)Nc5nccs5)CC4)c3[nH]2)cc1,1.66 µM (active),5.26 µM (active),1.87 µM (active),2.96 µM (active),2.64 µM (active),–,inactive,1.32 µM (active),–
CC(C)(C)c1nc(-c2cccc(NS(=O)(=O)c3c(F)cccc3F)c2F)c(-c2ccnc(N)n2)s1,0.209 µM (active),1.32 µM (active),18.7 µM (active),5.9 µM (active),2.96 µM (active),10.5 µM (active),2.96 µM (active),5.9 µM (active),inactive
